These results are taken from PubChem BioAssay.

Assay [1] can be described thus: compounds binding Alexa647 anti-His antibody – biochemical, small-molecule microarray, 635 nm fluorescence, artefact control for SMM control protein annotation, primary screen (AID 1128).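 Also: score merges feature fluorescence with signal-to-noise for each printed compound spot.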 The following applies: higher = more signal.
In assay [2] the test system is Human papillomavirus type 1a E7 protein (residues 1-88). The assay is described as follows: HPV1a E7 small-molecule binders, primary screen, biochemical, small-molecule microarray, residues 1-88, 635 nm (AID 1129). The following applies: small-molecule microarray binding, fluorescence 635 nm; higher = more signal.
Assay [3] addresses Focal adhesion kinase 1 (Homo sapiens) (UniProt Q05397). The assay is described as follows: PTK2 protein binding on printed compound slides – biochemical, small-molecule microarray, 635/667 nm fluorescence, BSA, DTT, primary screen (AID 1130).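 Also: composite of spot emission at 667 nm and signal to noise over triplicate slides.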 The note with it: 635 nm fluorescence, higher = more signal.
The test system of assay [4] is Fibrinogen (Alexa647-labelled). The assay is described as follows: Alexa647-fibrinogen binding to printed small molecules – biochemical, small-molecule microarray, 635/667 nm fluorescence, artefact control for SMM control-protein annotation, profiling panel (AID 1131).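 Also: z-score merges 667 nm fluorescence with per-spot signal-to-noise over triplicate slides.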 The following applies: fibrinogen-A647 binding fluorescence, higher = more signal.
In assay [5] the target is Follistatin (Homo sapiens) (UniProt P19883). Put plainly: FST protein binding to printed compounds – biochemical, small-molecule microarray, 635/667 nm fluorescence, primary screen (AID 1132). The note with it: 635 nm fluorescence, higher = more signal.
Sequence of Follistatin (Homo sapiens) (P19883 whole entry, looked up): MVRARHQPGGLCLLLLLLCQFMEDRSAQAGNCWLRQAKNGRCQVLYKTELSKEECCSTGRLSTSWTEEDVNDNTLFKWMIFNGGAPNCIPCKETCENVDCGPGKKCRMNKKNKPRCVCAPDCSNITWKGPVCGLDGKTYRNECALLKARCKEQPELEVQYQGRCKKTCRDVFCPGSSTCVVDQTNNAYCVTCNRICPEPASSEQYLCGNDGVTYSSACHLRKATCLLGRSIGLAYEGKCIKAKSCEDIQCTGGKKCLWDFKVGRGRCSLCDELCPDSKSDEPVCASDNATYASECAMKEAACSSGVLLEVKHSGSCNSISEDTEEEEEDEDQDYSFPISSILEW
For assay [6], the target named is Fibroblast growth factor 2 (Homo sapiens) (UniProt P09038). Put plainly: basic fibroblast growth factor binding to printed compounds – biochemical, small-molecule microarray, 635/667 nm fluorescence, primary screen (AID 1133). The note with it: FGF2, fluorescence 635/667, higher = more signal.
Sequence of Fibroblast growth factor 2 (Homo sapiens) (P09038 whole entry, looked up): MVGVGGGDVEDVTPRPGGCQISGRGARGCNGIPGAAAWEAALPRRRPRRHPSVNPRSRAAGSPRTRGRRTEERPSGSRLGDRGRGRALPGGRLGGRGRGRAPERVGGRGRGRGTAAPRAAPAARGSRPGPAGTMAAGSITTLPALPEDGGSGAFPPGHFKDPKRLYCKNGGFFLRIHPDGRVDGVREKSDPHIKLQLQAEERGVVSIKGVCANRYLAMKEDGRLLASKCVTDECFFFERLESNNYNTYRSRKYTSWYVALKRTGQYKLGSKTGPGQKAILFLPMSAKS
The nature of assay [7]: JC-1 mitochondrial potential readout, lung cancer cells – cell-based, A549, JC-1 fluorescence, basal, 24 h, 100 nL, profiling panel (AID 1138).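 Also: A549 lung adenocarcinoma cells under basal conditions with no added stimulus; test concentration not given here.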 The note with it: higher = more signal.
In a further assay the test system is Lefty1. Put plainly: Lefty1 protein binding to printed compounds – biochemical, small-molecule microarray, 635/667 nm fluorescence, primary screen (AID 1139). The note with it: fluorescence 635/667, higher = more signal.
Assay [8] concerns wheat germ agglutinin (Triticum aestivum), Alexa647-labelled. The assay is described as follows: Alexa647-WGA lectin binding to printed small molecules – biochemical, small-molecule microarray, 635/667 nm fluorescence, artefact control for SMM control-protein annotation, profiling panel (AID 1140).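 Also: score merges 667 nm feature emission with signal to noise over triplicate slides.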 The following applies: WGA-A647 binding, 635 nm fluorescence, higher = more signal.

In assay [9] the target is Luciferin 4-monooxygenase (Photinus pyralis) (UniProt P08659). Put plainly: inhibition of purified Photinus pyralis luciferase – biochemical, luminescence, purified enzyme, 2006 set, primary screen (AID 1141).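 Also: cell-free assay with purified firefly luciferase at 100 ng per well in PBS; test concentration not given here.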 The following applies: purified firefly luciferase, SteadyGlo luminescence, 30 min; higher = more signal, called active from +8 up or from −8 down.
Sequence of Luciferin 4-monooxygenase (Photinus pyralis) (P08659 whole entry, looked up): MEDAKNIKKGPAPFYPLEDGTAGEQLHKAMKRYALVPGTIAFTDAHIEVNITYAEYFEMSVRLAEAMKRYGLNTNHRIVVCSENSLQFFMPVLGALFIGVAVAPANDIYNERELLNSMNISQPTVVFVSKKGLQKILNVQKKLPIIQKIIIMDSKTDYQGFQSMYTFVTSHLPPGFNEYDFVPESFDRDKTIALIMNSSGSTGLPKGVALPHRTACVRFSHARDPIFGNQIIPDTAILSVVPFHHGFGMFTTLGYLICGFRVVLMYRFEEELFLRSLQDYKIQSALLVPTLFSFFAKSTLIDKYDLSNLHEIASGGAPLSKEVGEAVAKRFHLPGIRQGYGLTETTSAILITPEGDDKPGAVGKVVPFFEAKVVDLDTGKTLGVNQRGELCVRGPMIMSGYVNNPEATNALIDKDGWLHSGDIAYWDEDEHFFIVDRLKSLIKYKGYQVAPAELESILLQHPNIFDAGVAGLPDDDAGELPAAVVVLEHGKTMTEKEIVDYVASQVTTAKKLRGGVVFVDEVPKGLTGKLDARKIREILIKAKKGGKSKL
For assay [10], the system named is Wnt5a (protein binding on small-molecule microarray). Put plainly: small molecules binding Wnt5a protein – biophysical, small-molecule microarray, 635/667 nm fluorescence, primary screen (AID 1142).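 Also: fluorescence read at 667 nm with signal to noise per printed feature.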 The note with it: 635 nm fluorescence, higher = more signal.
A short description of assay [11]: ATP-based viability of Huh7 replicon cells – cell-based, CellTiter-Glo luminescence, basal, 48 h, cytotoxicity control for HCV replication inhibitor project, primary screen (AID 1143).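 Also: Huh7 hepatoma cells carrying a hepatitis C replication reporter with no stimulus; test concentration not given here.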 The following applies: higher = more signal, called active from +8 up or from −8 down. (A replicon is a self-replicating genome or part of one, used to study replication in cells.)
Assay [12] is described as follows: Pseudomonas biofilm growth suppression – PAO1 strain, BacTiter-Glo luminescence, LB-PBS, primary screen (AID 1144). The following applies: P. aeruginosa PAO1 biofilm, 12 h, higher = more signal.
Assay [13] is described as follows: basal CRE-LacZ reporter activity in PC12 – cell-based, unstimulated, primary screen (AID 1145). The note with it: no forskolin, luminescence, 4.5 h, higher = more signal, called active from +8 up or from −8 down.
Assay [14] can be described thus: forskolin-driven CRE-LacZ activity in PC12 – cell-based, CRE-LacZ reporter, forskolin-stimulated, primary screen (AID 1146).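 Also: PC12 cells with 6xCRE LacZ reporter stimulated by forskolin 10 µM; beta-galactosidase reporter signal reflecting CREB driven transcription.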 The note with it: luminescence, 4.5 h, higher = more signal, called active from +8 up or from −8 down.
Assay [15] has as its target Streptavidin (Streptomyces avidinii) (UniProt P22629). The assay is described as follows: compounds binding control protein streptavidin – biophysical, small-molecule microarray, 635/667 nm fluorescence, artefact control for SMM compound annotation, primary screen (AID 1147).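 Also: signal reflects streptavidin binding to arrayed compounds as a control protein.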 The following applies: higher = more signal.
Assay [16] in a line: probe aInhba binding on compound microarray – biochemical, small-molecule microarray, 635/667 nm fluorescence, primary screen (AID 1148).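 Also: score merges 667nm spot fluorescence with signal-to-noise for antibody binding to printed compounds.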 The note with it: higher = more signal.
Assay [17] addresses Torsin-1A (Homo sapiens) (UniProt O14656). The assay is described as follows: TOR1A wild-type binding on microarray – cell lysate, small-molecule microarray, lysate, 635/667 nm, primary screen (AID 1149). The following applies: COS7 hTOR1A-WT lysate, 635 nm fluorescence, higher = more signal.
Assay [18] shares this target. The assay is described as follows: torsin A mutant lysate binding on microarrays – cell lysate, small-molecule microarray, COS7 lysate, 635/667 nm fluorescence, primary screen (AID 1150).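 Also: score pools 667 nm emission and signal to noise measuring lysate protein binding.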 The following applies: COS7 hTOR1A mutant lysate, 635 nm fluorescence, higher = more signal.
In assay [19] the test system is Sonic hedgehog protein (Shh). Put plainly: Sonic hedgehog microarray binding compounds – biochemical, small-molecule microarray, 635/667 nm fluorescence, primary screen (AID 1151).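 Also: Shh protein binding to compounds spotted on small-molecule microarray slides; score combines spot fluorescence intensity with signal-to-noise across triplicate slides.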 The note with it: 635 nm fluorescence, higher = more signal.

Active and inactive are the calls of the source. Unless noted, no rule for the calls is given here.

Sequence of Focal adhesion kinase 1 (Homo sapiens) (Q05397 whole entry, looked up): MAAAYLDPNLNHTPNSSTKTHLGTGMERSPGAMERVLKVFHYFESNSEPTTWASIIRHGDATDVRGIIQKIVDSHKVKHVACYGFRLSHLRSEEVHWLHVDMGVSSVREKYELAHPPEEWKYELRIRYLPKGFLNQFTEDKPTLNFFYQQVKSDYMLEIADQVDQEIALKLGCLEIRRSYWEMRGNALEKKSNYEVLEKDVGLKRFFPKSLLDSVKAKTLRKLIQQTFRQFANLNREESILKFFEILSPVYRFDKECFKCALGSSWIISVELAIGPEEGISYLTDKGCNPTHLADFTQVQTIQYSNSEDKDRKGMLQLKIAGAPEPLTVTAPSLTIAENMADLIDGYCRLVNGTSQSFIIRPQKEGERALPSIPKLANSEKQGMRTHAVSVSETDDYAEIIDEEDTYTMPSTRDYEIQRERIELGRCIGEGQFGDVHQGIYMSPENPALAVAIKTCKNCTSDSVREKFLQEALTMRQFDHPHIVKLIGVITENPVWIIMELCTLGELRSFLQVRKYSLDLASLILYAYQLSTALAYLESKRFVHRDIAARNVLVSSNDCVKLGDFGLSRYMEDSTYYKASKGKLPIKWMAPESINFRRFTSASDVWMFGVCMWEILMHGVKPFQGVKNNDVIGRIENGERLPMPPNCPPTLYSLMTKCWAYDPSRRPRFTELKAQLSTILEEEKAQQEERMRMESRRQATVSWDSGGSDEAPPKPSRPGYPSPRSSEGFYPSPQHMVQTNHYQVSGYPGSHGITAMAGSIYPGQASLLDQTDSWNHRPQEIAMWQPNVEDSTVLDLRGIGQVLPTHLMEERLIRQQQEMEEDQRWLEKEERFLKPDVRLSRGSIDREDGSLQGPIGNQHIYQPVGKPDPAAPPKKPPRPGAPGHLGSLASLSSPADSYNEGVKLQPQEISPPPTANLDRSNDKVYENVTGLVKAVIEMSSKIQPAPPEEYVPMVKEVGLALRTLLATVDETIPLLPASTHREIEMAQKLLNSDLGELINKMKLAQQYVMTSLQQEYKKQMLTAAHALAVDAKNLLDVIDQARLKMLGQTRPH
Sequence of Torsin-1A (Homo sapiens) (O14656 whole entry, looked up): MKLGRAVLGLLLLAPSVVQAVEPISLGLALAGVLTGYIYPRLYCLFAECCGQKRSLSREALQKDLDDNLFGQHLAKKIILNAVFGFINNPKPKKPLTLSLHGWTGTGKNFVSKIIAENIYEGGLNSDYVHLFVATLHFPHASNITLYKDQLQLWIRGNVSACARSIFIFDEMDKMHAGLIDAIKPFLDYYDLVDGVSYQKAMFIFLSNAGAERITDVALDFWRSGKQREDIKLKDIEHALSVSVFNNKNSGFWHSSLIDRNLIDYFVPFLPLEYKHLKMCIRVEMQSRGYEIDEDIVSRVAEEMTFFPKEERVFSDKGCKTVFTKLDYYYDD
Sequence of Streptavidin (Streptomyces avidinii) (P22629 whole entry, looked up): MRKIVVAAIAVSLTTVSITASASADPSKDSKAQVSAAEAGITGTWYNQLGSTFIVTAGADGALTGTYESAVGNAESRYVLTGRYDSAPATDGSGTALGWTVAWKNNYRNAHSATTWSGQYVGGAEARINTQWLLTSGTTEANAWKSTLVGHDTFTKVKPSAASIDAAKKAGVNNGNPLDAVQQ

Take `CCC1=NOC(CCC2CC(OC(=O)NCc3cccc4c3OCO4)CC3(CCCC(COC(=O)NCCc4ccccc4OC)O3)O2)C1` (stereo not given): the composite z-score was determined as 0.0887 in assay [1]; 1.19 in [2]; 0.494 in assay [3]; 0.155 in assay [4]; 0.505 in [5]; 0.297 in assay [6]. The composite z-score in the assay on Lefty1 is -0.0134; in assay [8] it was 0.703; in assay [10], 0.196; in assay [15], 0.72; in [16], -0.152; with Torsin-1A (Homo sapiens) [17], -0.0106. For the same molecule, the composite z-score came to 0.778 with Torsin-1A (Homo sapiens) [18] and 0.157 in assay [19]. The z-score in assay [7] is 1.41; in assay [9], 0.412 (inactive); in [11], -0.491 (inactive); in assay [12], 0.249 (inactive); in assay [13] it was 1.46 (inactive); in assay [14] it was 0.214 (inactive).
As for `CC(C)CCN1CCc2nc(COc3ccccc3)c3c(c2C1)CO[C@@H](C)C3`, the composite z-score in assay [1] was 0.683; in [2] it was 0.132; in assay [3], 0.233; in assay [4] it was 0.602; in assay [5], 0.0413; in assay [6], -0.0961. In addition, the composite z-score with Lefty1 turned out to be 0.0377; in assay [8], 0.451; in assay [10], 0.0335; in [15], 0.414; in assay [16], 0.0649; with Torsin-1A (Homo sapiens) [17], 0.335. In addition, the composite z-score with Torsin-1A (Homo sapiens) [18] is 0.434; in assay [19], -0.284. Moreover, the z-score in [7] is 1.71; in assay [9] it was -0.781 (inactive); in assay [11], -0.265 (inactive); in assay [12] it was -0.372 (inactive); in assay [13] it was 3.36 (inactive); in assay [14] it was -1.3 (inactive).
As to `COc1ccc(O[C@H]2C=C[C@@H](c3ccccc3)O[C@@H]2CON=C2[C@H]3CCn4c(=O)n(-c5ccccc5)c(=O)n4[C@H]3[C@H](O)[C@@H]3O[C@H]23)cc1`, the composite z-score in assay [1] is -0.444; in assay [2] it was 1.05; in assay [3] it was 0.0673; in assay [4], 0.335; in assay [5], 0.356; in assay [6] it was 0.199. Further, the composite z-score in the assay with Lefty1 was 0.451; in assay [8], 0.883; in assay [10], 0.185; in [15] it was 0.836; in [16], -0.2; in the assay with Torsin-1A (Homo sapiens) [17] it was 0.0461. Besides, the composite z-score with Torsin-1A (Homo sapiens) [18] stood at 0.066; in assay [19], 0.536. Further, the z-score is -0.336 in [7]; 0.618 (inactive) in assay [9]; -1.53 (inactive) in assay [11]; 1.92 (inactive) in [12]; 0.834 (inactive) in assay [13]; -0.016 (inactive) in assay [14].
For `CC(C)=NOC[C@@H](C)[C@H](OCc1ccccc1)C(C)C`, the composite z-score is 0.164 in assay [1]; -1.56 in [2]; -0.15 in assay [3]; -0.22 in assay [4]; -0.476 in [5]; -0.229 in assay [6]. For the same molecule, the composite z-score in the assay on Lefty1 was -0.458; in [8] it was -0.351; in assay [10] it was -0.437; in assay [15] it was 0.0253; in [16], -0.128; with Torsin-1A (Homo sapiens) [17] it was -0.522. For the same molecule, the composite z-score is -0.31 with Torsin-1A (Homo sapiens) [18] and -0.448 in [19]. The z-score in assay [7] is -0.375; in [9], -1.4 (inactive); in assay [11] it was 0.563 (inactive); in assay [12] it was -0.181 (inactive); in [13], 1.17 (inactive); in assay [14], 0.112 (inactive).
On to `COC(=O)[C@H](C)NC(=O)CCC1CC(OC(=O)NCc2ccc3c(c2)OCO3)CC2(CCCC(COC(=O)NCC3CCCCC3)O2)O1` (stereo not given in full), for which the composite z-score in assay [1] was found to be 0.807; in assay [2] it was 1.16; in [3] it was 0.408; in assay [4] it was 0.52; in [5], 0.533; in assay [6], 0.77. Also, the composite z-score in the assay on Lefty1 is 0.97; in assay [8], 0.723; in assay [10] it was 0.283; in assay [15] it was 0.543; in assay [16] it was -0.0719; with Torsin-1A (Homo sapiens) [17] it was 0.174. The composite z-score came to 0.433 with Torsin-1A (Homo sapiens) [18] and 1.72 in [19]. Also, the z-score in assay [7] was -0.00341; in assay [9], 1.16 (inactive); in [11], -0.643 (inactive); in [12], -0.112 (inactive); in assay [13], 0.104 (inactive); in [14] it was 1.35 (inactive).
